This excerpt belongs to a sample that is enriched for hits.
KDM5B inh – inhibitors of human KDM5B histone demethylase; Potency, µM (top dose mostly 57.7 µM), hits mostly inhibitors; AID 1347165; 2.6% of 220,000 active; KDM5B demethylase, FDH-coupled NADH fluorescence (FDH is formaldehyde dehydrogenase); Q9UGL1; active = well fitted inhibition curve with a large enough effect; note: 0% is about no effect; nearly all actives have a fitted effect of over 70% in size
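Here, H3K4me3 peptide (12.5 µM in substrate mix) is demethylated by KDM5BΔAP, 200 nM final, after 10 min compound exposure. Formaldehyde product is coupled through FDH (0.25 U/mL in mix) to NADH fluorescence; 30-min ΔRFU feeds dose-response curves.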
* hit, by the source's call; i = inactive. Potency is the fitted concentration of half-maximal effect.

SMILES	KDM5B inh
COc1ccc(CNC(=O)CN2C(=O)COc3ccc(S(=O)(=O)N4CCC(C)CC4)cc32)cc1	i
O=C(NCc1csc(-c2cnccn2)n1)[C@H]1CCC[C@H](O)C1	28.2µM*
COc1cc(-c2cc3c(nc2-c2ccccc2)nc(C(=O)NCCN(C)C)n3C)ccn1	i
O=C(NC1CCCCC1)C1=Cc2cc(Br)ccc2OC1	i
COc1ccc(CNC(=O)Cn2c(-c3ccc(F)cc3)nc(C)c(CCO)c2=O)cc1OC	i
CNC(=O)[C@@H]1CN(C(=O)c2ccc(OC)nc2)C[C@H]1COC	i
CCOc1ccc(-c2cc3c(=O)n(CCNC(=O)c4cccc5[nH]ccc45)ccn3n2)cc1	28.2µM*
CCc1nc2c(c(-c3ccc(Cl)cc3)n1)CCN(CC1CC1)CC2	28.2µM*
CCN1C(=O)C(Cc2nc3ccccc3c(=O)n2CCCO)c2cc(C)ccc21 (centres undefined)	i
O=C(NC1CCCC1)c1cc(-c2ccncc2)nc2ccccc12	i
O=C1CC(c2ccc3c(c2)OCO3)c2sc(C(=O)O)c(-c3ccc(F)cc3)c2N1 (centres undefined)	i
O=C(CN1C(=O)COc2ccc(S(=O)(=O)N3CCCCCC3)cc21)NCc1ccc(Cl)cc1	i
CNC(=O)c1cc(-c2ccccc2)cc2c1OCCN2Cc1cccnc1	31.6µM*
COc1ccc(C(=O)Nc2nnc(SCc3cc(=O)c4cc(C)cc(C)c4[nH]3)s2)cc1	i
CN(CC1CCOCC1)C(=O)CCc1ccccc1	i
Cc1nn2c(NCc3cccnc3)c3c(nc2c1-c1ccccc1)CCC3	i
Cc1ccc(CC(=O)N2CCc3cn(C)c4cccc(c34)C2)cc1	28.2µM*
Cc1nc2c(NC3CCN(C(=O)c4cccn4C)CC3)cccn2n1	31.6µM*
O=C(Nc1ccc(-c2nc3ccccc3o2)cc1)C(F)(F)F	i
CC(=O)c1ccccc1NC(=O)CC(C)(C(=O)O)c1ccccc1 (centres undefined)	i
CCCCOC(=O)c1ccc(NC(=O)c2cc(=O)c3ccc(C)c(C)c3o2)cc1	i
CCN(CC)c1ccc([N+](=O)[O-])cc1C(=O)NCc1coc(-c2cccs2)n1	i
Cn1c(=O)c2ccnn2c2ccc(C(=O)Nc3ccc(N4CCOCC4)cc3)cc21	i
Cn1c(=O)c2c(n3ncnc13)NC(=O)CC2c1cccc(F)c1 (centres undefined)	i
CCc1ccc(OC(=O)/C=C/c2ccccc2)cc1	i
SMILES	KDM5B inh
Cc1ccc(-c2cc(C(=O)N3CCC(c4cc(CC(=O)O)[nH]n4)CC3)n[nH]2)o1	25.1µM*
CS(=O)(=O)N[C@@H]1C[C@H](Cn2cc(-c3cccnc3)nn2)[C@@H](O)[C@H]1O	i
COc1ccccc1CCC(=O)N[C@@H]1CN(c2ncccn2)C[C@H]1CN(C)C	31.6µM*
Cc1nc2ncnn2c(C)c1CCC(=O)NCc1cc2n(n1)CCCNC2	i
O=C(c1cccs1)N1CCC(OCC2CC2)C1 (centres undefined)	i
COc1ccc(CN2C[C@]3(C=C4CCCCC4n4c(=O)n(-c5ccccc5)c(=O)n43)N=C2NC(=O)c2ccccc2)c(OC)c1 (some centres undefined)	i
Cc1cc(NS(=O)(=O)c2ccc(NC(=S)Nc3ccc(Cl)cc3C)cc2)no1	i
Cn1c(=O)oc2cc(NC(=O)Nc3ccc(F)c(Cl)c3)ccc21	i
O=C1NC2(CCCC2)C(=O)N1Cc1coc(-c2cccc(F)c2)n1	i
Cc1cccc(CN2CCN(Cc3nc(-c4cccs4)oc3C)CC2CCO)n1 (centres undefined)	25.1µM*
Cc1ccoc1C(=O)NC1CC(=O)N(Cc2cccc3ccccc23)C1 (centres undefined)	i
O=C(c1cccc(-n2cccc2)c1)N1CCN(S(=O)(=O)c2ccccc2Br)CC1	i
CCC1c2ccsc2CCN1C(=O)CNC(=O)c1ccccc1 (centres undefined)	i
CC(C)(C)c1ccc(C2NC(=O)c3n[nH]c(-c4cccs4)c32)cc1 (centres undefined)	i
C[C@]1(CO)[C@H]2Cc3sc(NC(=O)c4c(F)cccc4F)nc3[C@@H](CC(=O)NCCN3CCOCC3)[C@]2(C)CC[C@H]1O	i
CC(C)c1noc(-c2cn(C3CCN(C(=O)Cc4ccc(F)cc4)CC3)nn2)n1	i
COc1cc(CN2CCN(c3cc(C)nc(N)n3)CC2CCO)cc(OC)c1 (centres undefined)	i
COCCN1C(=O)c2cccn2CC1CNC(=O)COc1ccc(C)cc1 (centres undefined)	i
O=C(N[C@@H]1CNCCC[C@H]1O)c1ccc(OCc2ccccc2)cc1	i
Cc1cccc(=O)n1CCC(=O)N1Cc2[nH]cnc2CC1C(=O)O (centres undefined)	i
CS(=O)(=O)NC[C@H]1Cn2c(-c3ccccc3)cnc2CO1	i
CCCNC(=O)c1ccc2ccccc2n1	i
Cc1oc(-c2ccccc2)nc1CC(=O)NCC1CN(C)CCO1 (centres undefined)	i
Cc1ccc(C(=O)N2CCOC(CN(C(=O)c3ccc(F)cc3)C3CCCC3)C2)cc1 (centres undefined)	i
